Data reported in the supplement of paper PMC6555819.

Key:
Experiment in all cases: PBM binding z-score (relative to random genomic background probes); higher = stronger binding; sequences stand for … in GC…GCGATTGACAGCGTAGAATGAAGG
[1] = test system: FXR:RXRa (NR concentration 270 nM, RXRa partner concentration 90 nM)
How it was run: (§1)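 Binding z-scores were set against random background probes. The data came from custom Agilent 4×180K protein-binding microarrays carrying double-stranded probes with 34-nt variable regions, incubated 1 h with ligand-free nuclear receptor dimers. Partner-specific antibodies detected binding, and scanned fluorescence was regression-normalized.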

[2] = test system: LXRa:RXRa (NR concentration 270 nM, RXRa partner concentration 90 nM)
How it was run: as §1

[3] = test system: LXRa homodimer (NR concentration 270 nM)
How it was run: as §1

[4] = test system: LXRb:RXRa (NR concentration 270 nM, RXRa partner concentration 90 nM)
How it was run: as §1

[5] = test system: LXRb homodimer (NR concentration 270 nM)
How it was run: as §1

[6] = test system: PPARa:RXRa (NR concentration 270 nM, RXRa partner concentration 90 nM)
How it was run: as §1

[7] = test system: PPARg:RXRa (NR concentration 180 nM, RXRa partner concentration 90 nM)
How it was run: as §1

[8] = test system: PPARg:RXRa 270nM:90nM, anti-RXR (NR concentration 270 nM, RXRa partner concentration 90 nM)
How it was run: as §1

[9] = test system: PPARg:RXRa 30nM:10nM, anti-RXR (NR concentration 30 nM, RXRa partner concentration 10 nM)
How it was run: as §1

[10] = test system: PPARg:RXRa 90nM:30nM, anti-RXR (NR concentration 90 nM, RXRa partner concentration 30 nM)
How it was run: as §1

[11] = test system: PPARg:RXRa DBDmut IVT, anti-RXR (DBD mutation: RXRa K156A/R161A, NR concentration 270 nM, RXRa partner concentration 90 nM)
How it was run: as §1

[12] = test system: PPARg:RXRa IVT, anti-PPARg (NR concentration 270 nM, RXRa partner concentration 90 nM)
How it was run: as §1

[13] = test system: PPARg DBDmut:RXRa IVT, anti-PPARg (DBD mutation: PPARg1 K132A/R137A, NR concentration 270 nM, RXRa partner concentration 90 nM)
How it was run: as §1

[14] = test system: PPARg DBDmut IVT, anti-PPARg (DBD mutation: PPARg1 K132A/R137A, NR concentration 270 nM)
How it was run: as §1

[15] = test system: PPARg homodimer (NR concentration 180 nM)
How it was run: as §1

[16] = test system: PXR:RXRa (NR concentration 270 nM, RXRa partner concentration 90 nM)
How it was run: as §1

[17] = test system: PXR homodimer (NR concentration 270 nM)
How it was run: as §1

[18] = test system: RARa:RXR (NR concentration 270 nM, RXRa partner concentration 90 nM)
How it was run: as §1

[19] = test system: RARa homodimer (NR concentration 270 nM)
How it was run: as §1

[20] = test system: RARb:RXRa (NR concentration 270 nM, RXRa partner concentration 90 nM)
How it was run: as §1

Row | Sequence | PBM binding z-score [1] | PBM binding z-score [2] | PBM binding z-score [3] | PBM binding z-score [4] | PBM binding z-score [5] | PBM binding z-score [6] | PBM binding z-score [7] | PBM binding z-score [8] | PBM binding z-score [9] | PBM binding z-score [10] | PBM binding z-score [11] | PBM binding z-score [12] | PBM binding z-score [13] | PBM binding z-score [14] | PBM binding z-score [15] | PBM binding z-score [16] | PBM binding z-score [17] | PBM binding z-score [18] | PBM binding z-score [19] | PBM binding z-score [20]
1 | AGAATGAGCTTATTAAGATCAGGGAATTGCGGTC | -0.612 | -0.88 | -0.374 | -0.82 | -0.756 | -0.52 | 0.00552 | -0.444 | -0.148 | -0.365 | -0.544 | -0.262 | 0.296 | 0.244 | -0.453 | -0.238 | -0.13 | -0.065 | -0.11 | -0.496
2 | GGAACGCGGGCAAAGTTGATAGCATCTGTCGACG | -0.48 | -0.465 | -0.736 | -0.893 | -0.943 | 1.67 | 2.51 | 4.63 | 1.85 | 4.06 | 0.331 | 0.502 | -0.831 | -0.512 | -0.0903 | -0.43 | -0.509 | 0.0758 | -0.689 | 0.414
3 | CCTACTGGGCTATTCAGAGGTCATTGATCATATG | 2.44 | 4.58 | 7.28 | 3.7 | 0.414 | 3.44 | 1.17 | 2.73 | 0.812 | 1.97 | 2.84 | 2.73 | 0.261 | 0.0805 | 2.7 | 4.9 | 2.27 | 4.54 | 0.714 | 2.79
4 | CCTCGGAGGACAGAAGGTGAGAGCTGTCCGCTTT | 0.177 | 0.159 | -0.939 | -0.679 | -0.923 | -0.0914 | -0.442 | -0.325 | -0.929 | -0.465 | -0.327 | 0.0317 | -1.56 | -1.59 | 0.19 | -0.301 | -0.684 | 0.317 | -0.413 | 1.09
5 | TCGAGCAGGTTAGTCGGGGCATTCAGCCAACATA | -0.0429 | -0.284 | -0.517 | 0.593 | -0.865 | 0.572 | -0.408 | -0.00465 | 0.101 | 0.383 | 0.239 | 0.431 | -0.862 | -0.407 | -0.0263 | 0.125 | -0.131 | 0.109 | -0.676 | 0.557
6 | CCTTCTGGGCCACGAAAGGTCATTGATTCAGTGA | 4.23 | 5.51 | 4.66 | 4.55 | 0.628 | 4.97 | 3.74 | 4.4 | 1.82 | 3.94 | 5.63 | 5.14 | 1.99 | 2.08 | 5.35 | 5.74 | 1.61 | 5.44 | 2.53 | 4.21
7 | CCTGCTAGGTCGATGGTCAGCTAAAGCAGCTCGC | -0.156 | -0.179 | -0.637 | -0.279 | -0.599 | 0.0378 | 0.232 | 1.43 | -0.649 | 0.713 | 0.713 | 0.603 | -1.63 | -0.626 | -0.348 | -0.314 | -0.494 | -0.143 | -0.87 | 1.03
